Assay in all cases: PBM binding z-score (relative to random genomic background probes); higher = stronger binding; sequences stand for … in GC…GCGATTGACAGCGTAGAATGAAGG
Assay [1] concerns FXR:RXRa (NR concentration 270 nM, RXRa partner concentration 90 nM). The method, boiled down: (§1)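 Binding z-scores take random background probes as their reference. They come from custom Agilent 4×180K protein-binding microarrays incubated 1 h with ligand-free nuclear receptor dimers, with antibodies against each partner (one per run) detecting binding. Scanned fluorescence was regression-normalized.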

For assay [2], the system named is LXRa:RXRa (NR concentration 270 nM, RXRa partner concentration 90 nM). A digest of the protocol: as §1
The test system of assay [3] is LXRa homodimer (NR concentration 270 nM). The method, boiled down: as §1
Assay [4] has as its system LXRb:RXRa (NR concentration 270 nM, RXRa partner concentration 90 nM). The method, boiled down: as §1
The test system of assay [5] is LXRb homodimer (NR concentration 270 nM). The method, boiled down: as §1
The test system of assay [6] is PPARa:RXRa (NR concentration 270 nM, RXRa partner concentration 90 nM). A digest of the protocol:
as §1

Assay [7] concerns PPARg:RXRa (NR concentration 180 nM, RXRa partner concentration 90 nM). A digest of the protocol: as §1
Assay [8] deals with PPARg:RXRa 270nM:90nM, anti-RXR (NR concentration 270 nM, RXRa partner concentration 90 nM). A digest of the protocol: as §1
Assay [9] relates to PPARg:RXRa 30nM:10nM, anti-RXR (NR concentration 30 nM, RXRa partner concentration 10 nM). The method, boiled down:
as §1

Assay [10] concerns PPARg:RXRa 90nM:30nM, anti-RXR (NR concentration 90 nM, RXRa partner concentration 30 nM). The method, boiled down: as §1
In assay [11] the test system is PPARg:RXRa DBDmut IVT, anti-RXR (DBD mutation: RXRa K156A/R161A, NR concentration 270 nM, RXRa partner concentration 90 nM). The method, boiled down: as §1
For assay [12], the system named is PPARg:RXRa IVT, anti-PPARg (NR concentration 270 nM, RXRa partner concentration 90 nM). A digest of the protocol:
as §1

The subject of assay [13] is PPARg DBDmut:RXRa IVT, anti-PPARg (DBD mutation: PPARg1 K132A/R137A, NR concentration 270 nM, RXRa partner concentration 90 nM). A digest of the protocol: as §1
Assay [14] has as its system PPARg DBDmut IVT, anti-PPARg (DBD mutation: PPARg1 K132A/R137A, NR concentration 270 nM). The method, boiled down:
as §1

Assay [15] has as its system PPARg homodimer (NR concentration 180 nM). A digest of the protocol:
as §1

In assay [16] the test system is PXR:RXRa (NR concentration 270 nM, RXRa partner concentration 90 nM). The method, boiled down:
as §1

Assay [17] concerns PXR homodimer (NR concentration 270 nM). The method, boiled down:
as §1

Assay [18] has as its system RARa:RXR (NR concentration 270 nM, RXRa partner concentration 90 nM). A digest of the protocol:
as §1

Assay [19] deals with RARa homodimer (NR concentration 270 nM). The method, boiled down: as §1
Assay [20] relates to RARb:RXRa (NR concentration 270 nM, RXRa partner concentration 90 nM). A digest of the protocol:
as §1

Take ACAGACAGGTGAGTGAGGGTAACTCAGCTGGACG: the PBM binding z-score in [1] was 0.174; in [2], 0.269; in assay [3], -0.243; in assay [4], -0.0988; in [5] it was -0.478; in assay [6], 0.503. The PBM binding z-score in assay [7] is 0.629; in assay [8], 0.0987; in [9], -0.248; in [10], -0.159; in [11], 0.621; in [12], 0.841. Besides, the PBM binding z-score in assay [13] is -0.523; in [14], -0.675; in [15], 0.225; in assay [16], -0.025; in assay [17] it was 0.261; in [18], 0.222. In addition, the PBM binding z-score in assay [19] was -0.162; in assay [20], 0.987.

For ATATGTAGGTTAGCTGGGGGCATTCAGACTAGGC, the PBM binding z-score was determined as 0.978 in assay [1]; 3.73 in assay [2]; 0.963 in [3]; 4.51 in assay [4]; 9.63 in [5]; 4.09 in assay [6]. The PBM binding z-score is 4.83 in [7]; 4.61 in [8]; 2.3 in [9]; 3.72 in [10]; 6.79 in assay [11]; 6.14 in assay [12]. Besides, the PBM binding z-score in [13] was 4.18; in assay [14], 5.68; in [15], 1.96; in assay [16] it was 4.39; in [17], 1.88; in assay [18] it was 2.5. For the same sequence, the PBM binding z-score in assay [19] stood at 1.27; in assay [20], 2.25.

As for CGTCCAAGGTCAAAGGTCAGTCAAGAGATGACGG, the PBM binding z-score in assay [1] turned out to be 8.41; in [2], 6.97; in assay [3] it was 3.05; in assay [4], 6.77; in assay [5], 1.83; in assay [6] it was 7.07. Further, the PBM binding z-score in assay [7] came out at 10.9; in assay [8] it was 8.99; in assay [9], 7.83; in [10], 9.18; in assay [11] it was 3.88; in assay [12] it was 5.75. Besides, the PBM binding z-score is 0.706 in assay [13]; -0.299 in assay [14]; 2.8 in assay [15]; 7.08 in assay [16]; 1.81 in assay [17]; 9.03 in [18]. Besides, the PBM binding z-score in assay [19] came to 1.5; in assay [20], 5.97.

In the case of GTACCAAGGTGATTAGGTCGTTGATGAGTAGGCG, the PBM binding z-score in [1] was 0.478; in [2], 0.469; in assay [3] it was 0.085; in [4], 0.0701; in assay [5] it was -0.428; in assay [6], 0.886. For the same sequence, the PBM binding z-score was 0.547 in [7]; 0.741 in assay [8]; -0.00723 in assay [9]; 0.0201 in assay [10]; 1.26 in assay [11]; 1.63 in [12]. The PBM binding z-score is 0.301 in assay [13]; -0.28 in assay [14]; 1.06 in assay [15]; 0.265 in assay [16]; 0.198 in assay [17]; 0.753 in assay [18]. The PBM binding z-score was found to be 0.341 in assay [19] and 1.1 in assay [20].

As to AGAATGAGGTTATTAAGATAAGGGAATTGCGGTC, the PBM binding z-score is 1.33 in assay [1]; 1.59 in assay [2]; -0.0371 in assay [3]; 1.08 in [4]; -0.0386 in assay [5]; 2.64 in [6]. Besides, the PBM binding z-score is 1.47 in assay [7]; 1.65 in assay [8]; 0.732 in assay [9]; 0.962 in assay [10]; 2.05 in [11]; 2.31 in assay [12]. The PBM binding z-score is 1.03 in [13]; 0.188 in assay [14]; 0.58 in assay [15]; 0.886 in [16]; 0.278 in [17]; 1.24 in [18]. Also, the PBM binding z-score in assay [19] came to 0.541; in [20], 1.23.

TCAGACAGGTGAAGGTATCTCAGGTACGCAGTCG: the PBM binding z-score was 0.108 in assay [1]; 0.719 in [2]; -0.00263 in assay [3]; 0.477 in assay [4]; -0.0583 in assay [5]; 0.944 in [6]. For the same sequence, the PBM binding z-score in assay [7] was found to be 0.741; in assay [8] it was 2.22; in assay [9], 3.93; in assay [10], 3.03; in [11], 2.51; in assay [12] it was 0.967. Further, the PBM binding z-score was -0.232 in assay [13]; 0.111 in assay [14]; 0.602 in [15]; 0.375 in [16]; 0.13 in assay [17]; 0.509 in assay [18]. The PBM binding z-score in assay [19] turned out to be 0.153; in [20] it was 1.08.

Take CCTAGCAGGCCAATCTGGGTCTCTCAAGGCTTGA: the PBM binding z-score in assay [1] was -0.268; in [2], -0.409; in assay [3] it was -0.738; in [4], -0.885; in assay [5] it was -0.982; in assay [6], 0.318. In addition, the PBM binding z-score is -0.774 in [7]; -0.468 in assay [8]; -1.1 in assay [9]; -0.61 in [10]; 1.89 in [11]; 1.97 in assay [12]. For the same sequence, the PBM binding z-score in assay [13] is -0.916; in [14] it was -2.13; in assay [15] it was -1.06; in assay [16] it was -0.821; in assay [17] it was -0.804; in assay [18] it was -0.353. Also, the PBM binding z-score was -0.835 in assay [19] and 0.0483 in [20].

The values above are taken from the supplement of paper PMC6555819.
